Rows were chosen to be rich in hits. Some 19% of all compounds tested hit in one or more screens of this group.
Pf growth 96h: P. falciparum growth inhibition at 96 hours | P. falciparum luciferase reporter growth, 96 h | Potency, µM (doses to about 28.7 µM), usual class: inhibitors | hit rate 6.9% among 320,000 | AID 504834
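P. falciparum expressing integrated firefly luciferase grown in erythrocytes (2% hematocrit, 0.05% parasitemia final) with compounds for 96 hours at 37 C, 5% CO2. Growth inhibition read as loss of luminescence after adding luciferase detection reagent.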
CHX counter: counter-screen for Shiga toxin inhibitors: cycloheximide protein synthesis inhibition; AID 2314; hit rate 12% among 300,000; max response, %; cell reporter, cycloheximide protein synthesis inhibition counterscreen; in the data active = max response mostly above about 13%, no sharp cut-off; inactive = mostly below about 14%; also: read at 38.3 µM for the half of the compounds with a filed dose
MARV entry inh: blocks Marburg virus binding to or entry into cells | Marburg virus pseudotyped entry inhibition, cell reporter | Potency, µM (titrated, usually from 37.8 µM), actives largely listed as inhibitors | hit rate 1.8% among 300,000 | AID 540276; calls by dose curve; tested in HEK293 cells
Shiga toxin inh: inhibitors of Shiga toxin in Vero cells; hit rate 9.2% among 290,000; Vero cells, Shiga toxin protein synthesis inhibition reporter; inhibition, % at 38.7 µM; in the data active = inhibition mostly above about 28%, no sharp cut-off; inactive = mostly below about 43%
Pf growth 48h: inhibits P. falciparum growth in the first generation, 48 h; P. falciparum luciferase growth in erythrocytes, 48 h; Potency, µM (highest dose often 28.7 µM), actives largely listed as inhibitors; hit rate 5.9% among 310,000; AID 504832
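First compound was added to culture medium, then infected red cells at 0.1% parasitemia and 2% hematocrit (final). After incubation at 37 C under 5% CO2, luciferase detection reagent was dispensed and light output recorded.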
LASV entry inh: blocks Lassa virus binding to or entry into cells | Lassa virus pseudotype entry inhibition, cell reporter | Potency, µM (doses to about 37.9 µM), actives largely listed as inhibitors | hit rate 1.2% among 300,000; calls by dose curve; tested in HEK293 cells; also: nearly all actives have a fitted effect of over 50% in size
Each line names hits and unclear results; the compound was inactive in the other large screens. Unless noted, calls follow the shape of the dose curve; as a rule, active = well fitted inhibition curve with a large enough effect; inconclusive = small, poorly fitted or top-dose-only effect, or another doubt; inactive = no such curve, though single readings can be large or run the other way.

O=C(O)c1ccc(C(=O)Nc2ccc(F)cc2)cc1	none (no result: CHX counter, MARV entry inh, Shiga toxin inh, LASV entry inh)
OC(C#CCN1CCCC1)(c1ccccc1)c1cccc(F)c1 (stereo unspecified)	LASV entry inh inconclusive
Cc1cc(NC(=O)CCC2CCCCC2)no1	CHX counter 25, Shiga toxin inh 61, LASV entry inh inconclusive
CCOC(=O)c1c(NC(=O)CN2C(=O)NC3(CCCCC3C)C2=O)sc(C)c1C (stereo unspecified)	Pf growth 96h inconclusive, MARV entry inh inconclusive, LASV entry inh inconclusive
O=C(O)CCSc1nc2ccccc2n1Cc1ccccc1	Pf growth 96h 2.9µM (no result: MARV entry inh, LASV entry inh)
COc1ccc(CN2CCCC(N3CCN(c4cccc(Cl)c4)CC3)C2)cc1OC (stereo unspecified)	Pf growth 96h 9.3µM, Pf growth 48h inconclusive (no result: MARV entry inh, LASV entry inh)
Cc1conc1NC(c1cccs1)c1ccc2cccnc2c1O (stereo unspecified)	Pf growth 96h 6.6µM, Pf growth 48h 1.9µM (no result: LASV entry inh)
O=C(/C=C/c1ccc(Br)o1)OCc1nc2ccsc2c(=O)[nH]1	none (no result: CHX counter, Shiga toxin inh)
O=C(NC(=S)Nc1ccc(Oc2ccc(Cl)cc2)cc1)c1ccccc1	Pf growth 96h inconclusive, CHX counter 19
CNCCc1c(C)n[nH]c1C	Pf growth 96h 12µM
COc1ccc(CN2CCNC(=O)C2CC(=O)NC2CCCCCC2)c(C)c1C (stereo unspecified)	none
COc1cc(/C=C(/C#N)C(=O)NCCCc2ccccc2)ccc1OCC(=O)O	Pf growth 96h inconclusive (no result: MARV entry inh, LASV entry inh)
COC(=O)c1ccccc1NCC(=O)c1ccc(OC)cc1	Pf growth 96h inconclusive
CCN(C(=O)COC(=O)c1cccc(C)c1[N+](=O)[O-])c1c(N)n(Cc2ccccc2)c(=O)[nH]c1=O	MARV entry inh inconclusive (no result: CHX counter, Shiga toxin inh)
CCOc1ccc(C2CC(c3cccc(Cl)c3)n3nc(N)nc3N2)cc1 (stereo unspecified)	Pf growth 96h 3.7µM
Cc1ccn2cc(-c3ccc(Br)cc3)nc2c1	CHX counter 38, Shiga toxin inh 22 (no result: MARV entry inh, LASV entry inh)
C=CCn1c(=O)c2ccccc2n2c(SCC(=O)Nc3sc(C(=O)N(CC)CC)c(C)c3C(=O)OCC)nnc12	MARV entry inh inconclusive, Pf growth 48h 11.7µM
O=S(=O)(C/C(=C/CO)S(=O)(=O)c1ccccc1)c1ccccc1	Pf growth 96h inconclusive, CHX counter 25.8, MARV entry inh 1.83µM, Pf growth 48h inconclusive, LASV entry inh inconclusive
CC(C)Oc1ccc(C(=O)NCC(=O)O)cc1	MARV entry inh inconclusive
COc1ccc(-c2[nH]ncc2/C=N\NS(=O)(=O)c2ccc(Cl)cc2)cc1	none
COc1cc(/C=N/Nc2ccc(C(F)(F)F)cn2)ccc1O	CHX counter 30.9, Shiga toxin inh 127.1 (no result: MARV entry inh, LASV entry inh)
CC(=O)Nc1ccc2c(c1)-c1ccc(F)cc1C2=O	none (no result: Pf growth 96h, CHX counter, Shiga toxin inh, Pf growth 48h)
O=C(Nc1ccc(N2CCCC2)cc1)C(Cl)c1ccccc1 (stereo unspecified)	CHX counter 32, MARV entry inh inconclusive, Shiga toxin inh 70, Pf growth 48h inconclusive
O=C(Nc1ccc2oc(=O)ccc2c1)c1ccc2ccccc2c1	Pf growth 96h inconclusive
O=C(NC1CCS(=O)(=O)C1)C1CCCN(S(=O)(=O)c2ccc(Cl)cc2)C1 (stereo unspecified)	none
Cc1nc2ncnn2c(N2CCCC(C(=O)Nc3ccc4c(c3)CCC4)C2)c1C (stereo unspecified)	MARV entry inh inconclusive, Pf growth 48h 5.2µM, LASV entry inh inconclusive
O=Cc1cccn1-c1c(C(=O)O)cnn1-c1ccccc1	Pf growth 96h 10µM
Cc1c(C(=O)N(Cc2ccncc2)CC2CCCO2)oc2c(F)cccc12 (stereo unspecified)	Pf growth 96h 10.4µM (no result: MARV entry inh, LASV entry inh)
COc1ccc(/C=N\NC(=O)c2cccc([N+](=O)[O-])c2)cc1Cn1cc([N+](=O)[O-])cn1	Pf growth 48h inconclusive (no result: MARV entry inh, LASV entry inh)
Cc1cc(NC(=O)NC2(C(F)(F)F)Oc3ccc(Cl)cc3O2)no1 (stereo unspecified)	MARV entry inh inconclusive, Pf growth 48h inconclusive, LASV entry inh inconclusive
O=C(CC(SCCO)c1ccc([N+](=O)[O-])cc1)c1ccco1 (stereo unspecified)	none (no result: MARV entry inh, LASV entry inh)
COc1ccc(C2CC(c3cccs3)n3nc(N)nc3N2)cc1 (stereo unspecified)	Pf growth 96h inconclusive, CHX counter 7.4, Shiga toxin inh 23 (no result: MARV entry inh, LASV entry inh)
Cc1nc2c(-c3ccc(F)cc3)c(C)nn2c(C)c1CCC(=O)Nc1ccccc1F	Pf growth 96h 9.28µM, Pf growth 48h inconclusive (no result: LASV entry inh)
COc1ccc(NC2=CC(=O)N(C)C2=O)cc1	MARV entry inh inconclusive, Shiga toxin inh active
CCn1nc(C)c(CN2CCC(n3nccc3NC(=O)Cc3ccccc3)CC2)c1C	Pf growth 96h 11.7µM
COc1ccccc1C/C(N)=N/OC(=O)c1ccco1	CHX counter 19.3, Shiga toxin inh 55.9 (no result: MARV entry inh, LASV entry inh)
COc1cccc(OCCc2c(C)n[nH]c2C)c1	none
Cn1nc(-c2ccccc2)c(-c2ccccc2)c(C(=O)Nc2ccccc2C(N)=O)c1=O	none (no result: Pf growth 96h, CHX counter, Shiga toxin inh, Pf growth 48h)
CCOC(=O)C(O)(c1ccc(NC(=O)c2ccc(Cl)c(Cl)c2)cc1)C(F)(F)F (stereo unspecified)	Pf growth 96h inconclusive, Pf growth 48h 9.3µM (no result: MARV entry inh, LASV entry inh)
CC1Oc2ccccc2N(CC(=O)Nc2ccccc2F)C1=O (stereo unspecified)	Pf growth 96h inconclusive, MARV entry inh inconclusive
Cc1ccc(/C=C2\SC(=S)N(CCC(=O)NNC(=O)c3cccnc3)C2=O)cc1	none
Cc1cccc(/C(N)=N/OC(=O)COc2ccccc2Cl)c1	Pf growth 96h inconclusive, CHX counter 65.8, MARV entry inh inconclusive, Shiga toxin inh 21.3
CSc1nc2ccccc2c(=O)n1C1CCCCC1	Pf growth 96h 1.5µM, MARV entry inh inconclusive
Cc1c(OCC(=O)NCC(O)c2ccccc2)ccc2c3c(c(=O)oc12)CCC3 (stereo unspecified)	Pf growth 96h 12µM (no result: MARV entry inh, LASV entry inh)
Clc1ccc(-c2cn3cc(Br)ccc3n2)cc1Cl	CHX counter 51, MARV entry inh inconclusive, Shiga toxin inh 103, LASV entry inh inconclusive
COc1ccc(Nc2nc(NN)nc(Nc3ccc(OC)cc3)n2)cc1	Pf growth 96h 3.3µM, Pf growth 48h 9.3µM (no result: MARV entry inh, Shiga toxin inh, LASV entry inh)
CC(=O)Nc1ccc(NC(=O)c2ccccc2C)cc1	LASV entry inh inconclusive (no result: Pf growth 96h)

From PubChem BioAssay
